Measured values taken from PubChem BioAssay (NCI).
The panel holds about 79,000 compounds, 15% with a hit somewhere; the sample as a whole holds those more often. Rule as the data show it: active = growth inhibition above about 70%; inactive = the rest. Where a SMILES comes first, the peptide text is derived from it. The star is where a group is joined. Boc = CC(C)(C)OC(=O)*

Experiments:
[1] = NCI Yeast Anticancer Drug Screen. Data for the rad50 strain (AID 155);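 also: 0% = growth of vehicle-only cultures of the same strain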; details: S. cerevisiae rad50 strain growth inhibition; at 50.0 µM; stronger effect = higher value
Outline: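 Yeast carrying a defined DNA repair defect were exposed to test compounds, and growth was compared with vehicle-treated controls to give percent inhibition.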

[2] = NCI Yeast Anticancer Drug Screen. Data for the mec2-1 strain (AID 157); details: S. cerevisiae mec2-1 strain, at 50.0 µM, stronger effect = higher value
Outline: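 Vehicle-treated cultures served as reference for growth inhibition of compound-exposed mec2-1 yeast.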

[3] = NCI Yeast Anticancer Drug Screen. Data for the sgs1 mgt1 strain (AID 161);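 also: 0% = growth of cultures given vehicle only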; details: S. cerevisiae sgs1 mgt1 strain, at 50.0 µM, stronger effect = higher value
Outline: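 Genetically altered yeast, compound exposure, growth inhibition relative to vehicle.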

[4] = NCI Yeast Anticancer Drug Screen. Data for the cln2 rad14 strain (AID 165);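 also: 0% = growth equal to vehicle treated cultures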; details: S. cerevisiae cln2 rad14 strain, at 50.0 µM, stronger effect = higher value
Outline: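 Each compound was tested on cln2 rad14 yeast. Inhibition of growth was calculated against vehicle-exposed controls.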

[5] = NCI Yeast Anticancer Drug Screen. Data for the bub3 strain (AID 167); details: S. cerevisiae bub3 mutant strain, at 50.0 µM, stronger effect = higher value
Outline: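 Compounds were applied to a genetically altered yeast strain carrying a cell-cycle control defect. Growth inhibition was scored against vehicle-treated controls.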

[6] = NCI Yeast Anticancer Drug Screen. Data for the mlh1 rad18 strain (AID 175); details: S. cerevisiae mlh1 rad18 strain growth inhibition; at 50.0 µM; stronger effect = higher value
Outline: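 Vehicle-treated cultures served as the reference for growth inhibition in a yeast strain carrying DNA damage repair alterations exposed to each compound.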

Measured: growth inhibition

O=C(O)c1ccccc1/C=N\NC1=NCCCCN1
inactive: [1] -34.2% | [2] -10.3% | [3] -31.4% | [4] 20.2% | [5] -27.6% | [6] -18.4%

Cc1ccc2c(c1)nc(N)n[n+]2[O-]
inactive: [1] 2.85% | [2] -14.7% | [3] -3.4% | [4] 3.25% | [5] -8.95% | [6] -39.5%

C=C1COC(/C=C(\C)CC/C=C(\C)CCl)C1 (stereo not drawn)
inactive: [1] -7.4% | [2] -20.2% | [3] -18.6% | [4] 28.1% | [5] -17.1% | [6] -1.7%

CC(=S)NC=C(C(N)=O)C(N)=O
inactive: [1] 6.65% | [2] 1.05% | [3] 11.7% | [4] 16% | [5] -4.2% | [6] -16.5%

O=[N+]([O-])c1ccc2c(c1)C(=Nc1ccc(Cl)cc1)c1ccccc1-2
inactive: [1] -0.95% | [2] -8.6% | [3] -8% | [4] -32% | [5] 24.1% | [6] 5.45%

Cc1ccc(C2=Nn3c(nc4sc5c(c4c3=O)CCCC5)SC2)cc1
inactive: [1] -25.7% | [2] -19.4% | [3] -39.1% | [4] -5.9% | [5] -27.4% | [6] -21.8%

CS(=O)(=O)OC1CCCSc2ccccc21 (stereo not drawn)
inactive: [1] 8.8% | [2] 2% | [3] -14.4% | [4] -8.2% | [5] 16.7% | [6] -25.4%

C#CC1(O)c2ccccc2C(=O)c2ccccc21
inactive: [1] -1.05% | [2] -7.85% | [3] -7.65% | [4] -7.35% | [5] 6.7% | [6] -2.35%

O=C1OC(=O)C2=C1C1C=CC2CC1
inactive: [1] 3.4% | [2] -7.05% | [3] 3% | [4] 0% | [5] -9.05% | [6] 13.4%

CCOC(=O)c1c(Br)c2c3ccccc3c3ccccc3n2c1C
inactive: [1] 1.7% | [2] -4.9% | [3] -3.75% | [4] -11.8% | [5] 1.8% | [6] 7.25%

Fc1ccc(N=Cc2ccc(C=Nc3ccc(F)cc3)cc2)cc1
inactive: [1] 20.9% | [2] 30.1% | [3] 18.7% | [4] 10.2% | [5] 38% | [6] 27.2%

COC1CC(OC2CCC3(C)C(=CCC4C3C(OC(C)=O)C(OC(=O)CC(C)C)C3(C)C(C(C)=O)CCC43O)C2)OC(C)C1OC1CC(OC)C(OC2CC(OC)C(OC3OC(C)C(O)C(OC)C3O)C(C)O2)C(C)O1 (stereo not drawn)
inactive: [1] 31.3% | [2] 6.55% | [3] 21.4% | [4] 16.9% | [5] -1.9% | [6] -83.5%

Cc1cc2oc3ccccc3c(=O)c2c(C)c1Cl
inactive: [1] -18.1% | [2] 5.1% | [3] -9.65% | [4] -3.1% | [5] 10.4% | [6] -3.6%

CCN(CC)CCN1c2ccccc2Sc2ccc3ccccc3c21
inactive: [1] 37.5% | [2] 0.8% | [3] 2.7% | [4] 3.4% | [5] 38.5% | [6] 58.5%

Cn1cc(S(=O)(=O)NC(=O)Nc2ccc(Cl)cc2)c(=O)c2ccc(Cl)cc21
inactive: [1] 21.6% | [2] 20.8% | [3] 23.1% | [4] -17.5% | [5] 33.2% | [6] 8.75%

O=C1C(Cc2ccc(O)cc2)NC(=S)N1c1ccccc1 (stereo not drawn)
inactive: [1] 0.6% | [2] -9.85% | [3] 24.9% | [4] -2.75% | [5] 20% | [6] -19.8%

CCO/C=C\C(OCC)OCC
inactive: [1] 3.55% | [2] -8.95% | [3] 3.1% | [4] -15.2% | [5] 18.2% | [6] -0.6%

COc1ccc(C(C#N)C(=O)C(=O)Nc2ccc(Cl)cc2C)cc1OC (stereo not drawn)
inactive: [1] -19.9% | [2] 17.9% | [3] 24.6% | [4] -14.2% | [5] 2.65% | [6] 16.9%

Fc1ccc2c(c1)CC(CBr)O2 (stereo not drawn)
inactive: [1] -14.2% | [2] -8.5% | [3] -4.5% | [4] -23.9% | [5] -1.95% | [6] 2.8%

CCOC(=O)C1CSC(c2ccccc2)=N1 (stereo not drawn)
inactive: [1] 8.75% | [2] -4.4% | [3] -2.35% | [4] -4.25% | [5] -8.35% | [6] 27.1%

NS(=O)(=O)/C=C(\Cl)c1ccccc1
inactive: [1] 1.7% | [2] 2.15% | [3] 2.95% | [4] -16.6% | [5] 12.2% | [6] -0.55%

COC(C[P+](Cc1ccccc1)(c1ccccc1)c1ccccc1)OC
inactive: [1] 66.9% | [2] -2.7% | [3] 39% | [4] 2.4% | [5] 4.1% | [6] 4.35%

O=C(COc1cc(Cl)c(Cl)cc1Cl)Nc1ccc(N=Nc2ccccc2)cc1
inactive: [1] 2% | [2] 3.55% | [3] -12.6% | [4] -9.55% | [5] 2.75% | [6] -7.95%

OCCCNCc1ccncc1
inactive: [1] 22.8% | [2] -15.8% | [3] -14.6% | [4] 33.5% | [5] -16.2% | [6] -3.55%

Cc1cc(=O)n2ccnc2[nH]1
inactive: [1] 24.2% | [2] 11.3% | [3] 6.2% | [4] 19.1% | [5] 9.65% | [6] 20.1%

CC(=O)c1ccc(N2C(=O)C3c4[nH]c5ccccc5c4C4CCC(C(C)(C)C)CC4C3C2=O)cc1 (stereo not drawn)
inactive: [1] 42.8% | [2] -2.7% | [3] 0.5% | [4] 63% | [5] 16% | [6] 18.4%

CN(C)C(N)=Nc1ncnc2ccccc12
inactive: [1] -14.6% | [2] 15.2% | [3] 0.45% | [4] 15.7% | [5] -5.85% | [6] -1.8%

NC(=O)Cc1cc2c(cc1CO)OCO2
inactive: [1] 3.85% | [2] 1.8% | [3] 2.45% | [4] 7.9% | [5] -13.3% | [6] 5.55%

COC(=O)C(Cc1c[nH]c2ccccc12)NC(=O)C(Cc1c[nH]c2ccccc12)NC(=O)C(Cc1c[nH]c2ccccc12)NC(=O)OC(C)(C)C (stereo not drawn) (Boc-Trp-Trp-Trp-OMe; configuration not given here)
inactive: [1] -22.9% | [2] -16.6% | [3] -2.45% | [4] 10% | [5] -3.6% | [6] 1.5%

COc1ccc(C(=O)COC(C)(C)C)cc1
inactive: [1] -8.55% | [2] -28.2% | [3] -20% | [4] -2.7% | [5] -16.9% | [6] -22.1%

NC(CCS(N)(=O)=O)C(=O)O (stereo not drawn)
inactive: [1] -9.45% | [2] -5.3% | [3] -1.85% | [4] -2.7% | [5] 5.5% | [6] -10.9%

CC(C)CC(CCl)Cc1nc2ccccc2[nH]1 (stereo not drawn)
inactive: [1] 13.1% | [2] 4.05% | [3] 39.8% | [4] 14.9% | [5] 33.6% | [6] 27.5%

CC(=O)NC(C)(CO)C(=O)O (stereo not drawn)
inactive: [1] 22.6% | [2] 12.7% | [3] 19.4% | [4] 13.4% | [5] 7.35% | [6] 14.1%

S=c1[nH]c2ccccc2nc1NCc1ccccc1
inactive: [1] -1.55% | [2] 2.75% | [3] 2.15% | [4] -19.8% | [5] 10.1% | [6] 2.3%

Cc1cc(C(C)(C)C)ccc1S(=O)(=O)/C=C/c1ccccc1
inactive: [1] -18.6% | [2] -23.1% | [3] -6.1% | [4] 0.45% | [5] -1.7% | [6] -26.1%

CC(CC(=N)N)NC(=O)C1CCC(N)=N1 (stereo not drawn)
inactive: [1] 6% | [2] -41.2% | [3] 2.15% | [4] -1.6% | [5] -14.2% | [6] -9.75%

C=CCc1cc(C)ccc1OC(=O)c1cc([N+](=O)[O-])cc([N+](=O)[O-])c1
inactive: [1] 2.85% | [2] -3.4% | [3] 4.55% | [4] -40% | [5] -6.6% | [6] 0.6%

O=C(S)C(=O)Cc1cn[nH]n1
inactive: [1] -3.95% | [2] -1.9% | [3] -4.5% | [4] 6.15% | [5] -7.25% | [6] -26.8%
